Source: PubChem BioAssay (National Center for Advancing Translational Sciences (NCATS))
In the library only some 12% were active in any assay of this set; here they are far more common.
FMDV antiviral: blocks foot and mouth disease virus; Potency, µM (series often up to 57.9 µM), usual class: inhibitors; FMDV antiviral cell-based qHTS; AID 1159524; 1.2% of 410,000 active; calls by dose curve; tested in HEK293T cells; further: read-out not given here; nearly all actives have a fitted effect of over 45% in size
Shiga inhibitor: blocks Shiga toxin action in Vero cells | Vero cells, Shiga toxin protein synthesis inhibition reporter | AID 2315 | 9.2% of 290,000 active | inhibition, % at 38.7 µM; in the data active means inhibition mostly above about 28%, no sharp cut-off; inactive means mostly below about 43%
CHX counter: counter-screen for Shiga toxin inhibitors: cycloheximide protein synthesis inhibition; cell reporter, cycloheximide protein synthesis inhibition counterscreen; max response, %; 12% of 300,000 active; AID 2314; in the data active means max response mostly above about 13%, no sharp cut-off; inactive means mostly below about 14%; further: read at 38.3 µM for the half of the compounds with a filed dose
Sm TGR block: inhibitors of Schistosoma mansoni thioredoxin glutathione reductase; purified TGR, DTNB reduction, TNB absorbance 405 nm; 3% of 360,000 active; Q962Y6; AID 485364; Potency, µM (doses to about 114 µM), most hits filed as inhibitors; active means well fitted inhibition curve with a large enough effect; inconclusive means small, poorly fitted or top-dose-only effect; inactive means no such curve, though single readings can be large or run the other way; further: nearly all actives have a fitted effect of over 60% in size
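First, TGR (20 nM dispensed) and NADPH were mixed with compound. Second, a 15 min room-temperature incubation followed. Third, further NADPH and then DTNB were added to start the reaction. Finally, TNB absorbance was monitored kinetically.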
Each line names hits and unclear results; the compound was inactive in the other large screens; ! = not confirmed by another sample.

COCCCNC(=O)CCC(=O)N1Cc2ccccc2Oc2ncccc21	none (no result: Shiga inhibitor, CHX counter)
Cc1ccc(NC(=O)Cn2cnc3c(cnn3C(C)(C)C)c2=O)cc1	none
C/C(=C\C(=O)c1ccccc1)Nc1ccc(Cl)c(Br)c1	none (no result: Shiga inhibitor, CHX counter, Sm TGR block)
CCCCOc1cccc(NC(=O)c2cccc(C(=O)Nc3cccc(OCCCC)c3)c2)c1	none (no result: Shiga inhibitor, CHX counter)
Cc1ccc2cccc(NC(=O)COc3ccccc3Cl)c2n1	none (no result: Shiga inhibitor, CHX counter)
COc1cc(C(=O)OCc2cc(=O)n3ccsc3n2)cc(OC)c1OC	none (no result: Shiga inhibitor, CHX counter)
O=c1c2c(nc3cc(-c4ccccc4Cl)[nH]n13)CCS2	Shiga inhibitor 78, CHX counter 38 (no result: Sm TGR block)
Cc1ccc(S(=O)(=O)N2CCCN(C(=O)c3cc4ccccc4[nH]3)CC2)cc1	Shiga inhibitor 80.5, CHX counter 53.8
CC(CN1CCN(C)CC1)OC(=O)c1cccc(Cl)c1 (stereo not given)	Shiga inhibitor 52, CHX counter 17
CN(C)c1ccc(N=Cc2nc(-c3ccccc3)oc2OC(=O)c2cccc(Br)c2)cc1	Shiga inhibitor active, CHX counter 40.0
O=C(CNC(=O)c1ccc2c(c1)OCO2)Nc1cccc(Br)c1	none (no result: Shiga inhibitor, CHX counter)
S=C(NC1CC1)N1CCN(C(=S)NC2CC2)CC1	CHX counter 28
O=S1(=O)c2ccccc2N=NN1Cc1ccc(Cl)cc1	Sm TGR block 2.5µM
Cc1ccc2nc(CCc3nc4ccc(C)cc4o3)oc2c1	none
CC(C)OCCCNC(=O)c1ccc2c(c1)N(Cc1c(F)cccc1Cl)C(=O)c1ccccc1S2	none (no result: Shiga inhibitor, CHX counter)
CC(C(=O)NC1C=CS(=O)(=O)C1)N1C(=O)/C(=C/c2cccc(Cl)c2)SC1=S (stereo not given)	none
CCCN1C(=O)c2ccc(C(=O)NCc3ccco3)cc2C1=O	Sm TGR block 32µM
O=C(Nc1ccc(C(F)(F)F)cc1)c1ccc2nc[nH]c2c1	Shiga inhibitor 54, CHX counter 23
CC(=O)c1cccc(OCc2cc(C(=O)N3C[C@@H](C)O[C@@H](C)C3)no2)c1	Shiga inhibitor 75.1, CHX counter 40.7, Sm TGR block 3.16µM
CCC(=O)N1CCc2cc(Br)cc(S(=O)(=O)N3CCCC(C(=O)NCc4cccc(OC)c4)C3)c21 (stereo not given)	none (no result: Shiga inhibitor, CHX counter)
CCOC(=O)c1ccc(N=c2scc(C)n2CC)cc1	Shiga inhibitor 80, CHX counter 40
CCCCCCNCC1OCc2ccccc2CO1	none
O=C(/C=C/c1ccc(Cl)cc1)NC(=S)Nc1ccc(C(=O)O)cc1	FMDV antiviral inconclusive, Sm TGR block 10µM
Cc1ccc(/C=C/C(=O)O)cc1S(=O)(=O)NCc1cccnc1	Sm TGR block 22.4µM
CC(=O)NCCc1c[nH]c2ccccc12	none
COc1cccc(C(=O)Nc2ccc3ccccc3c2)c1	CHX counter 40.2 (no result: Shiga inhibitor)
CN(c1ccc(C(=O)NCc2ccc3c(c2)OCO3)cc1)S(C)(=O)=O	none
O=C(Nc1ccccc1-c1nc2ccccc2s1)c1ccco1	Shiga inhibitor 106, CHX counter 39
O=C(Nc1ccc(NC(=O)C2CCCCC2)nc1)c1ccccn1	Shiga inhibitor 81.4, CHX counter 43.6 (no result: Sm TGR block)
Cc1nnc(-c2ccccc2)o1	none
Cc1ccc2oc(=O)n(Cc3ccccc3Cl)c2c1	none (no result: Shiga inhibitor, CHX counter)
CCOc1ccc2nc(N3CCCC3C(=O)N3CCC(c4nc5ccccc5o4)CC3)nc(C)c2c1 (stereo not given)	none (no result: Shiga inhibitor, CHX counter, Sm TGR block)
Cc1cc(C)cc(NC2=C(N)C(=O)c3ccccc3C2=O)c1	Shiga inhibitor 121.5, CHX counter 42.6
O=C1C2CC=C(Cl)CC2C(=O)N1CN(Cc1ccco1)CN1C(=O)C2CC=C(Cl)CC2C1=O (stereo not given)	Sm TGR block 50µM
COc1ccc(CCC(C)Nc2cccc(F)c2)cc1 (stereo not given)	CHX counter 18
CCOC(=O)C1CCN(C(=O)C2CCN(S(=O)(=O)c3c(C)noc3/C=C/c3ccc(C)cc3)CC2)CC1	none (no result: Shiga inhibitor, CHX counter)
CC(C)(C)c1ccc(OCCC(=O)NC2=NCCS2)cc1	CHX counter 12
CNC(=S)N/N=C/c1cc(C)n(-c2ccc(Cl)c(Cl)c2)c1C	CHX counter 22
CCN(CC)C(=O)Oc1ccc2cc(Br)ccc2c1	Shiga inhibitor 123, CHX counter 28
COc1ccc(C(=O)/C(C#N)=N/Nc2ccc([N+](=O)[O-])cc2)cc1	FMDV antiviral inconclusive (no result: Sm TGR block)
Cc1ccc(-c2cc3ccccc3nc2N)cc1	Shiga inhibitor 71, CHX counter 18
COc1ccccc1Nc1cc(C)nc2nc(-c3ccccc3)nn12	none (no result: Shiga inhibitor, CHX counter)
COc1ccc(-c2cc(-c3cc(OC)ccc3O)[nH]n2)cc1	Shiga inhibitor 97, CHX counter 45
O=C(c1cccc(C(F)(F)F)c1)C1CCCN(C(=O)CN2CCCC2=O)C1 (stereo not given)	CHX counter 17
Cc1oc2c(c(C)cc3oc(=O)c(CC(=O)NCc4ccc(F)cc4)c(C)c32)c1C	none (no result: Shiga inhibitor, CHX counter)
O=C(NCc1nc2ccccc2[nH]1)c1cccc(Cl)c1	none (no result: Shiga inhibitor, CHX counter)
CCc1cc2c(N3CCN(c4ccccc4)CC3)ncnc2s1	FMDV antiviral 25.1µM
O=c1c(-c2ccc(F)cc2)nc2cnc(N3CCOCC3)nc2n1C[C@H]1CCCO1	none (no result: Shiga inhibitor, CHX counter, Sm TGR block)
CCOC(=O)c1[nH]nc(N)c1NC(=O)c1ccc(Cl)cc1Cl	CHX counter 27
O=C(Cn1ccn(-c2ccc(F)cc2)c(=O)c1=O)NCCc1ccccc1	none (no result: Shiga inhibitor, CHX counter)
COc1ccc(NC(=O)C2CCN(C(=O)[C@@H]3Cc4ccccc4CN3)CC2)cc1	CHX counter 33.3
COc1cc(C)c2c(c1C=O)Oc1c(c(C)c(O)c3c1C(O)OC3=O)OC2=O (stereo not given)	Sm TGR block 20µM
COC(=O)Cc1[nH]nc2c1C(C1C=CCCC1)C(C#N)=C(N)O2 (stereo not given)	FMDV antiviral 16µM
COc1ccc(C(=O)Nc2ccc3c(c2)C(=O)c2ccccc2C3=O)cc1OC	CHX counter 31
Cc1ccc(N2CC(NC(=O)C3CCCC3)CC2=O)cc1 (stereo not given)	none (no result: Shiga inhibitor, CHX counter)
COC(=O)c1cc2c(cc1NC(=O)c1cnn(-c3ccc(C)cc3)c1-n1cccc1)OCO2	none (no result: Shiga inhibitor, CHX counter)
COc1ccc(/C=C2\SC(=S)N(CCCC(=O)NNC(=O)c3ccccc3O)C2=O)cc1	FMDV antiviral 4.5µM
COc1ccc(-n2nc3c(N4CCC(C(=O)NCc5cccc(F)c5)CC4)nnc(C)c3c2C)cc1	none (no result: Shiga inhibitor, CHX counter)
Nc1nnc(-c2ccc(F)cc2)s1	none
Cc1nc2ccc(NC(=O)COc3ccccc3)cc2s1	CHX counter 23
O=C(N/N=C/c1cccc([N+](=O)[O-])c1)c1cccs1	CHX counter 26
Cc1ccc(Oc2nc3c(C)cccn3c(=O)c2/C=C(\C#N)C(N)=O)cc1	FMDV antiviral 17.8µM, Sm TGR block inconclusive
Cc1ccc2oc(C(=O)N(C)Cc3ccon3)c(C)c2c1	Shiga inhibitor 47, CHX counter 54
